High-throughput results (PubChem BioAssay)
HSP90 refold inh: HSP90 inhibitors, primary screen, cell lysate, luminescence; Heat shock protein HSP 90 (rabbit reticulocyte lysate; luciferase refolding); Rabbit reticulocyte lysate, luciferase refolding luminescence, 3 h; actives 0.91% (n = 290,000); inhibition, % at 5.6 µM;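 active = inhibition above the screen-wide mean plus 3 SD, computed separately per campaign, cut at about 16% in these data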;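 note: 0% = DMSO wells and 100% = 60 µM geldanamycin wells; inhibitors lower the luminescence because luciferase stays unfolded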
TWEAK Fn14 block: inhibitors of TWEAK-Fn14 signaling, primary screen, luciferase reporter cells, uHTS; TWEAK-stimulated Fn14 reporter cells, luciferase luminescence, 8 h; inhibition, % at 10 µM; actives 2% (n = 360,000); AID 1159606, 2016; in the data active = inhibition above about 50%
EBV LMP1 NFkB: EBV LMP1-driven NF-kappaB luciferase reporter inhibitors, primary screen, cell-based, luminescence, single point; LMP1-induced NF-kappaB luciferase reporter cells; AID 504558, 2011; inhibition, % at 12.5 µM; actives 0.69% (n = 350,000); in the data active = inhibition above about 41%;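 note: 0% = neutral control wells and 100% = reference inhibitor control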
HSF-1 act: HSF-1 activators, primary screen, NIH3T3-HGL cells, MG132 stress, luminescence, single point. actives 1.7% (n = 300,000). AID 504408, 2011. activation, % at 9 µM. NIH3T3-HGL HSF-1 luciferase reporter, 8 h; 100% = twice DMSO control signal;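 active = mean replicate activation of at least 50% with a set share of replicates each reaching 50%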;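 note: 0% = median of the neutral control wells and 100% = twice that signal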
TROY signal inh: inhibitors of TROY-driven NF-kB signaling, primary screen, Q293 LMP1-TROYcd cells, NF-kB luciferase, uHTS | Q293 LMP1-TROYcd NF-kB luciferase reporter, 4 h | inhibition, % at 10 µM | actives 0.98% (n = 360,000);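 active = compounds whose plate-normalised and pattern-corrected inhibition of the luciferase reporter signal at the single screening dose is 50% or more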
HSF1 inh: HSF1 inhibitors in luciferase reporter cells, primary screen, cell-based, NIH3T3, luminescence; activity change, negative = inhibition, % at 7.5 µM (by protocol); NIH3T3-HGL HSE-luciferase, MG132-induced, luminescence 8 h; hits give low values; actives 0.77% (n = 300,000);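 active = more than half of replicate wells show activity change below -50%, luminescence cut by over half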;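 note: luciferase reports HSF-1 transcriptional activity via heat shock element; 0% = median of DMSO wells and -100% = zero luminescence signal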
Numbers without * were called inactive; . = no result shown; ! = not confirmed by another sample. An excerpt weighted towards active compounds, which were near 4.7% of everything screened.

SMILES	HSP90 refold inh	TWEAK Fn14 block	EBV LMP1 NFkB	HSF-1 act	TROY signal inh	HSF1 inh
O=C(NCc1ccco1)C1CC(=O)N(c2ccc(Cl)cc2)C1 (stereo not given)	-2	-10	-4	6	11	7
CCn1cc(/C=C(\NC(=O)c2ccccc2)C(=O)NCCCn2ccnc2)c2ccccc21	.	3	4	.	11	.
COc1cc(OC)c(OC)cc1/C=C/C(=O)c1ccc(NS(=O)(=O)c2ccc(C)cc2)cc1	-1	62*	11	40	36	38
CSc1ccc(/C=N/n2c(C3CCCCC3)n[nH]c2=S)cc1	-2	-35	4	-1	-2	-8
COC(=O)c1ccc(CSC2=NC[C@@H]3[C@@H]4C(=O)N(Cc5ccccc5)C(=O)[C@@H]4[C@](C)(C(=O)OC)N23)cc1	.	8	-6	.	1	.
COC(=O)C1=C(C)NC(=S)NC1c1ccc(-c2cccc(Cl)c2)o1 (stereo not given)	0	4	-2	72*	-8	44
CN(c1ccccc1)c1nc(-n2ccnc2)nc(-n2ccnc2)n1	-3	-7	-14	11	-5	-2
CC(=O)c1c(C)[nH]c(C(=O)Nc2ccc(Cl)c(S(=O)(=O)N(C)C)c2)c1C	1	-40	-18	-11	-43	-4
CCn1c(SCC(=O)Nc2nc3ccc(C)cc3s2)nc2c(c1=O)SC(C)C2 (stereo not given)	1	93*	34	12	19	2
COc1cc(SSc2cc(OC)cc([N+](=O)[O-])c2N)c(N)c([N+](=O)[O-])c1	6	3	3	88*	19	38
COc1cccc(/C=C(\C#N)c2nc3ccccc3[nH]2)c1OCC(=O)O	4	99*	-6	-71	-8	-64*
COc1ccc(CC(=O)N2CCCc3ccccc32)cc1	3	50*	1	1	35	-3
CCCS(=O)(=O)NC(=O)C1(C)CCN(C(=O)c2ccc(C(=O)OC)cc2)C1 (stereo not given)	.	-5	.	.	-4	.
Cn1cccc1C(=O)OCC(=O)Nc1ccc2c(c1)OCO2	4	-5	44*	6	-35	10
Cc1ccsc1C(=O)OCc1csc(-c2ccccc2)n1	0	50	-46	59*	5	22
O=C(Nc1ccccc1)C1Cc2c(-c3ccc(Cl)cc3)ccnc2O1 (stereo not given)	.	14	.	.	25	.
COCC(=O)N1CCC(Oc2ccc(C(=O)N3C[C@H]4CC[C@H]3C4)cc2)CC1	5	2	65*	-8	9	-8
CCCS(=O)(=O)Nc1ccc(Nc2c3ccccc3nc3ccccc23)c(OC)c1	.	-40	43*	.	-27	.
c1ccc(CSc2nnc(-c3ccco3)n2Cc2ccco2)cc1	2	-11	-7	80*	2	50
O=P(CCCCCCCCCP(=O)(c1ccccc1)c1ccccc1)(c1ccccc1)c1ccccc1	6	48	-3	17	55*	-4
Cc1cnn(C(=O)Cn2nc(C(F)F)c(Br)c2C)c1	.	4	-2	.	68*	.
CC(Sc1nc(-c2ccc(F)cc2)cs1)C(=O)N1c2ccccc2CC1C (stereo not given)	4	30	59*	6	9	-2
Cn1nc(C(C)(C)C)cc1NC(=O)C1(C)CCN1C(=O)c1ccccc1CCc1ccccc1 (stereo not given)	.	0	.	.	11	.
CCOC(=O)[C@]12Cc3c(cc(OC)c(OC)c3OC)[C@H]1N(Cc1ccccc1)C(=O)c1cc(OC)ccc12	.	41	.	.	22	.
O[C@@H]1C2CCCC1[C@]1(O)CCCCC1C2 (stereo not given in full)	4	-3	0	53*	8	38
SMILES	HSP90 refold inh	TWEAK Fn14 block	EBV LMP1 NFkB	HSF-1 act	TROY signal inh	HSF1 inh
C=CCNc1nc(NCC)nc(N2CCOCC2)n1	-1	6	3	-4	14	-7
C=C(C)C1CC=C(C)/C(=N/NC(=O)c2cccs2)C1 (stereo not given)	-7	-16	-7	80*	-62	37
C=CC(C)(C)c1c(O)c(CC=C(C)C)c(O)c2c(=O)c3ccc(O)c(O)c3oc12	.	76*	34	-8	46	-3
COc1cccc(-c2nn(C)c3sc(C(=O)Nc4ccc5c(c4)OCCO5)cc23)c1	2	44	9	55*	-36	34
CN1C(=O)[C@H]2[C@@H](c3ccc(C(F)(F)F)cc3)N[C@]3(CCCN(Cc4ccc(C(F)(F)F)cc4)C3=O)[C@H]2C1=O	.	-5	-6	.	-3	.
CCc1nnc(NC(=O)CN2CCN(Cc3cccc(F)c3)CC2)s1	1	53*	-3	-11	-11	-2
Cc1ccccc1NC(=O)CN1C(=O)S/C(=C\c2cccn2-c2cccc(C(=O)O)c2)C1=O	3	-5	74*	-5	-6	-2
CCOC(=O)C1(C)CCCN1C(=O)c1ccc(OC)c(OC)c1 (stereo not given)	.	-5	.	.	-5	.
COc1ccc(C(=O)Nc2cccc(C(=O)N/N=C/c3ccc(OC)cc3OC)c2)cc1	-1	22	67*	2	-26	-15
CCc1nc2ccc(C(=O)NCCCn3ccnc3)cn2c1N(C)Cc1cccs1	.	5	.	.	-7	.
Nc1ccn(CCCNC2CCN(Cc3ccccc3)CC2)c(=O)n1	.	6	-2	.	4	.
O=C(Nc1ccccc1F)c1coc(=O)c(Br)c1	5	-2	-10	2	-18	-4
Cc1nnc(SCC(=O)Nc2ccccc2)c2ccccc12	0	-9	-16	52*	-37	33
O=C(NCCc1ccccc1)C(c1cccs1)N(C(=O)CCl)c1ccc(Cl)cc1 (stereo not given)	1	64*	-4	-96	-22	-95*
CCCc1nc2c(C)cc(Br)cn2c1Cc1ccccc1C(F)(F)F	.	26	.	.	27	.
CCn1cnc2sc(C(=O)Nc3ccc4c(c3)OCO4)c(C)c2c1=O	0	57*	-11	67*	.	33
COc1ccc(NC(=O)N(C)C[C@H]2Oc3ncc(Br)cc3C(=O)N([C@H](C)CO)C[C@@H]2C)cc1	.	10	-4	.	6	.
CNC(=O)c1cc(Cl)c(OC)c(OC)c1	-1	0	-2	15	14	-7
CC1=C([N+](=O)[O-])C(c2ccccc2)C2=C(N1)c1ccccc1C2=O (stereo not given)	7	39	13	57*	21	38
CC1(C(=O)NCCC#N)CCN1C(=O)C1(c2ccccc2)CCCC1 (stereo not given)	.	-4	.	.	-1	.
CCCCNC(=O)C1(C)CCC(=O)N1c1cc(C(C)(C)C)nn1C (stereo not given)	.	-6	.	.	17	.
COc1ccc(-c2coc3c(C(=O)Nc4cc(OC)c(OC)c(OC)c4)cccc23)c(C)c1	.	93*	.	.	63*	.
CN(C)C(=O)c1cnc(Cc2c[nH]c3ccccc23)c(I)c1	.	-7	.	.	2	.
